Compound activity deposited in PubChem BioAssay by National Center for Advancing Translational Sciences (NCATS).
In the library only some 3.9% were active in any assay of this set; here they are far more common.
Tb PFK block: T. brucei PFK enzyme inhibition | O15648 | T. brucei PFK, ADP-Glo luminescence | Potency, µM (series often up to 57.5 µM), for the others: at the highest dose activity, negative = inhibition, actives largely listed as inhibitors | 0.17% of 330,000 active;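 further: 0% = uninhibited 1x PFK enzyme wells and -100% = no-enzyme wells; nearly all actives have a fitted effect of over 60% in size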
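PFK 1.25 nM, F6P 0.5 mM, ATP 0.1 mM, 0.1 M TEA pH 8.0, 5 mM MgCl2, 0.01% Tween20, 0.1% BSA; 45 min RT. ADP-Glo readout. qHTS titration up to 57 uM; curves fitted, compounds curve-classed.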
PLK1 PBD inh: PLK1 (human) polo-box domain binding inhibition; Plk1 PBD binding of FITC phosphopeptide, fluorescence polarization; P53350; AID 720504; 2.8% of 360,000 active; Potency, µM, for the others: max response, negative = inhibition, hits mostly inhibitors; further: series mostly up to about 57 µM; on the % scale 0 is the no-effect control and ±100 the full control effect; nearly all actives have a fitted effect of over 65% in size
VDR inhibitor: vitamin D3 receptor (human) inhibition; P11473; 0.93% of 400,000 active; Potency, µM, for inactives: max response, negative = inhibition, most hits filed as inhibitors; VDR-SRC2-3 peptide fluorescence polarization, 2 h; further: on the % scale 0 is the no-effect control and ±100 the full control effect
Target sequence (P11473 whole entry, looked up): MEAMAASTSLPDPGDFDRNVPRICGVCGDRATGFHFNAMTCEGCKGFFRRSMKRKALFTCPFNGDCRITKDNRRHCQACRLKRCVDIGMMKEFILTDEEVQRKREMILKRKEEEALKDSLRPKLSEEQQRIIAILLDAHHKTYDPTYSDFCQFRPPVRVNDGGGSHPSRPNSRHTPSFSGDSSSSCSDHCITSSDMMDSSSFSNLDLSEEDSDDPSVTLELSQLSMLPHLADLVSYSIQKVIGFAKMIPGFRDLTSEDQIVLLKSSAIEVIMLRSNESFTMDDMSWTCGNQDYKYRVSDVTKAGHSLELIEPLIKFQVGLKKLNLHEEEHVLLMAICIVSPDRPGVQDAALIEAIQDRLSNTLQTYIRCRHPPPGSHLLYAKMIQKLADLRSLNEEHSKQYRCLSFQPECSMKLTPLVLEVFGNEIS
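VDR–SRC2-3 interaction, FP format. Cmpds 23 nl via pintool, brief spin, 2 h ambient incubation.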
BRCA1 expr up: activators of BRCA1 expression. MCF7-BRCA1-FFLuc reporter, luminescence, 48 h; response scale: scaled: vehicle 0%, 10 µM genistein 100%. Potency, µM (doses to about 46.1 µM), without a hit: top-dose activation, usual class: activators. 1.1% of 380,000 active; further: nearly all actives have a fitted effect of over 80% in size
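MCF7 cells carrying a BRCA1-firefly luciferase reporter (2000 cells/well, phenol-red free MEM) were attached for 2 h at 37 °C, then given compounds for 48 h. Luminescence was read 15 min after luciferase reagent; activity normalized to genistein (10 microM) and DMSO.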
* = called active by the depositor; ? = inconclusive; . = no result shown; ! = not confirmed by another sample; [ ] = another dose, or the depositor's remark. The call rests on the fitted dose curve; in most records, active means well fitted curve in the direction sought with a large enough effect; inconclusive means small, poorly fitted or top-dose-only effect, or another doubt; inactive means no such curve, though single readings can be large; an effect the other way counts as inactive or inconclusive. Potency means the concentration at half of the fitted maximal effect.

SMILES | Tb PFK block | PLK1 PBD inh | VDR inhibitor | BRCA1 expr up
O=C(NCC1COc2ccccc2O1)c1ccc(Br)s1 (centres undefined) | 0.7% | -1.3% | 2.6% | ?
CC(C(=O)Nc1ccccc1C(=O)N1CCOCC1)N(c1ccc(Cl)cc1)S(C)(=O)=O (centres undefined) | 0.0% | 2.99µM* | 22.4µM* | 0.0%
CCCc1nc(-c2ccc(-c3ccc(F)cc3)cc2)no1 | 0.9% | 3.7% | 3.8% | 3.98µM*
Cc1ccc(-c2cc(C3C4C=CCCC4(C)C(=O)N3Cc3ccccc3)ccc2F)cc1 (centres undefined) | . | . | 1.2% | .
CCc1ccc(N(CC(=O)O)S(=O)(=O)c2c(C)noc2C)cc1 | 4.3% | 29.9µM* | -8.9% | 0.0%
CC(=O)Nc1ccc(Sc2ccccc2C(=O)Nc2ccc(F)cc2)cn1 | -0.3% | 18.9µM* | -9.9% | 2.6%
Fc1cccc(NCc2cccn2-c2nnc(N3CCOCC3)s2)c1 | . | . | 3.6% | 17.6%
COc1cc(C(C)=O)ccc1OCc1cn(CC(=O)c2ccc(O)cc2)nn1 | . | 23.8µM* | 89.1µM* | -0.4%
O=C(C1CCCN(S(=O)(=O)c2cccc3nonc23)C1)N1CCN(c2cccc(C(F)(F)F)c2)CC1 (centres undefined) | . | . | -7.3% | 6.6%
Cc1cc(S(=O)(=O)Nc2ccccc2C(=O)O)ccc1Cl | 0.9% | -16.7% | -3.8% | 31.1%
Cc1cccn2c(=O)c(/C=C(\C#N)c3nc4ccccc4s3)c(Oc3ccc(Br)cc3)nc12 | . | . | 79.4µM* | .
O=C(NCCc1ccccc1)c1cccc(NC(=O)C2CCC2)c1 | . | -3.9% | -4.1% | ?
Cn1c2ccccc2c(=O)c2ccc(C#CC3(N)CCCCC3)cc21 | 0.6% | -1.5% | -18.9% | 5.62µM*
Cc1ccc(C(=O)Nc2ccc(N3CCCC3)cc2)cc1 | 2.8% | -9.9% | -3.9% | 49.0%
Cc1ccc(N2CCN(S(=O)(=O)c3ccc4oc(=O)c5ncn(C)c5c4c3)CC2)c(C)c1 | . | . | 13.4% | .
Cn1c(=O)c(-c2cccs2)nc2cnc(OCc3ccccc3)nc21 | . | . | 0.2% | .
CCCn1c(N)c(C(c2ccc(OC)cc2)N2CCN(c3ccccc3)CC2)c(=O)[nH]c1=O (centres undefined) | -3.3% | -24.8% | 56.2µM* | -12.6%
S=c1ccss1 | . | . | 20µM* | .
Cc1cc(C(=O)Nc2ccc(N3CCCC3)c(Cl)c2)ccc1[N+](=O)[O-] | -0.7% | -4.5% | -3.8% | 10µM*
COc1ccc(/C=N/Nc2ccccn2)cc1OC | -0.4% | 5.3% | -12.1% | 10µM*
Cc1ccc2c(c1)C(c1ccncc1)=NNC(c1ccccc1)=N2 | -7.0% | 21.2µM* | ? | 0.0%
CC1CCN(C(=O)/C(=C/c2ccccc2Cl)c2ccccc2)CC1 | -7.7% | -24.8% | -1.4% | -47.2%
N/C(=N\OC(=O)c1ccc(Br)cc1)c1cccc([N+](=O)[O-])c1 | -5.7% | -16.5% | -5.7% | ?
COc1cc(C2NC(=O)C(C#N)=C(Nc3cccc(C)c3)S2)ccc1O (centres undefined) | 1.6% | ? | 31.6µM* | -22.0%
O=c1ccn(Cc2ccccc2)c(SCc2ccccc2)n1 | . | -11.7% | -11.5% | -15.8%
SMILES | Tb PFK block | PLK1 PBD inh | VDR inhibitor | BRCA1 expr up
CC(C)Cc1ccc(-c2cc(=O)[nH][nH]2)cc1 | -4.3% | 16.8µM* | -21.3% | -4.6%
COC(=O)c1ccc(Oc2cc(C)nc(NCc3ccccc3)n2)cc1 | 0.6% | -0.3% | -16.5% | -33.6%
O=P(O)(O)OC1[C@H](O)[C@H](OP(=O)(O)O)C(OP(=O)(O)O)[C@H](OP(=O)(O)O)[C@H]1O (some centres undefined) | . | . | 20.4% | .
COc1ccc(NC(=O)C[C@H]2C(=O)N(C3CCCCC3)C[C@@H]2c2ccccc2)cc1 | . | 1.7% | . | 0.3%
Cc1nc([N+](=O)[O-])cn1CC(O)c1ccc2c(c1)OCCO2 (centres undefined) | . | . | . | 0.0%
CCCCc1nnc(SCc2cc(=O)c3cc(C(=O)OCC)ccc3[nH]2)n1C | . | . | -1.5% | .
O=C(NCCC1=CCCCC1)c1ccc([N+](=O)[O-])cc1 | 0.2% | 3.1% | -6.1% | ?
CCc1ccccc1OCC(=O)Nc1cccc(S(=O)(=O)NC2=NCCC2)c1 | 13.4% | 3.0% | 12.4% | 0.6%
NC(=S)NN=Cc1nccc2ccccc12 | . | -14.9% | ? | -44.8%
CC1CCCC(C)N1CCCNC(=O)C(=O)Nc1ccc2nc3n(c(=O)c2c1)CCCCC3 (centres undefined) | 0.3% | 26.7µM* | -29.2% | 0.0%
N#C/C(=C\c1cccc(Cl)c1)C(=O)c1ccccc1 | 12.8% | 0.844µM* | ? | 1.5%
COc1cc(CN2CC(=O)N(c3cccc(Cl)c3C)C2=S)cc(OC)c1OC | -0.3% | -4.9% | -5.4% | -0.5%
COc1ccc(NS(=O)(=O)c2ccc(O)c(NC(=O)c3cc4c(C)nn(-c5ccc(F)cc5)c4s3)c2)cc1 | 0.6% | 75.2µM* | -10.9% | -76.2%
CCCOc1ccc(Br)cc1CSC(=N)N | -0.1% | 29.9µM* | -6.7% | -31.2%
COc1ccc(C(=O)NC2CC(C)(C)Cc3c2cnn3-c2ccccc2)cc1OC (centres undefined) | 0.9% | -7.1% | -4.2% | -13.9%
Cc1ccc(-n2ncc3c(NCc4cccnc4)ncnc32)cc1C | 0.1% | -3.0% | -7.8% | 1µM*
COC(=O)c1ccccc1OCc1cc(=O)oc2ccc(C)cc12 | . | -3.5% | . | -30.3%
CN1CC(=O)Nc2ccc([N+](=O)[O-])cc2C1=O | 3.4% | 1.2% | -9.2% | -0.7%
CCOc1ncccc1C(=O)Nc1cc(S(=O)(=O)N(CC)CC)ccc1N1CCOCC1 | 0.0% | 16.8µM* | 79.4µM* | -30.1%
CCCCn1cnc2c(cnn2-c2ccc(Cl)cc2)c1=O | -3.8% | -4.6% | 17.4% | 11.2µM*
CCOc1cc(/C=C2\C(=O)NN(c3ccccc3)C2=O)cc([N+](=O)[O-])c1O | ? | 16.8µM* | ? | 0.0%
CN(Cc1ccccc1F)C(=O)c1cccc(NC(=O)CC2SC(N3CCCCC3)=NC2=O)c1 (centres undefined) | . | -18.2% | -6.6% | -28.6%
COC(=O)c1c(NC(=O)CCc2ccc(C)o2)sc(C)c1C | 7.9% | -23.1% | ? | -26.0%
CCN(C(=O)CSc1nc2ccccc2c(=O)n1-c1cccc(C)c1)C1CCS(=O)(=O)C1 (centres undefined) | 0.4% | 26.7µM* | -13.8% | -15.4%
COc1ccc2cc(S(=O)(=O)N3CCCC(C)C3)ccc2c1 (centres undefined) | 0.0% | 26.7µM* | 89.1µM* | 0.0%
CC(C)(C)NCC(O)COc1c(F)cc(Br)cc1F (centres undefined) | -2.5% | 2.6% | -6.2% | 13.7%
COCCNC(=S)NNc1cccc(C(=O)O)c1 | 1.3% | 21.2µM* | ? | 43.4%
